# Giardia FBPA inh – blocks Giardia fructose-bisphosphate aldolase activity; AID 2451; actives 0.71% (n = 290,000); purified Giardia FBPA; Potency, µM (doses to about 59.6 µM), inactives show at the top dose activity, negative = inhibition, usual class: inhibitors; further: potency means the concentration at half of the fitted maximal effect; on the % scale 0 is the no-effect control and ±100 the full control effect; nearly all actives have a fitted effect of over 55% in size
# Target sequence (A8B2U2 whole entry, looked up): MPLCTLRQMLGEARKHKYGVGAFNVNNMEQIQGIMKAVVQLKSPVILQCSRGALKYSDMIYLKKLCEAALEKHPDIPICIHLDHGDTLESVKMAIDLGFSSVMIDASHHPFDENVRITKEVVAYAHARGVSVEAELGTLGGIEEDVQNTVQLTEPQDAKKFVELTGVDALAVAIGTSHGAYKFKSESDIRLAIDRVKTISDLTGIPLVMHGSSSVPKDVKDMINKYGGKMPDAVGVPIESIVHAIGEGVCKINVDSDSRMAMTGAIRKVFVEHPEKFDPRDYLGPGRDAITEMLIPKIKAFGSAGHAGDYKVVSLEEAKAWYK
#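 40 nM FBPA preincubated 10 min at RT with compound (up to 57.5 uM final), then substrate plus GAPDH/TPI/NAD/arsenate coupling and diaphorase/resazurin added. Fluorescence read after 20 min at RT, 525/598 nm.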
# Pf growth 96h – inhibits malaria parasite growth, 96 h | P. falciparum luciferase reporter growth, 96 h | Potency, µM (top dose mostly 28.7 µM), inactives show top-dose activity change, negative = inhibition, usual class: inhibitors | actives 6.9% (n = 320,000); further: potency means the concentration at half of the fitted maximal effect; on the % scale 0 is the no-effect control and ±100 the full control effect
#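 Plates of compound plus infected erythrocytes (2% hematocrit, 0.05% parasitemia final) incubate 96 hours, 37 C, 5% CO2. Detection reagent added; reduced luminescence from the parasites' luciferase reporter flags inhibition.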
# Shiga toxin inh – blocks Shiga toxin action in Vero cells | Vero cells, Shiga toxin protein synthesis inhibition reporter | inhibition, % at 38.7 µM | actives 9.2% (n = 290,000) | AID 2315; in the data active means inhibition mostly above about 28%, no sharp cut-off; inactive means mostly below about 43%; further: 0% is about no effect
# Cycloheximide cs – affects cycloheximide protein synthesis inhibition readout, counter-screen | AID 2314 | max response, % | actives 12% (n = 300,000) | cell reporter, cycloheximide protein synthesis inhibition counterscreen; in the data active means max response mostly above about 13%, no sharp cut-off; inactive means mostly below about 14%; further: read at 38.3 µM for the half of the compounds with a filed dose; 0% is about no effect
# Pf growth 48h – inhibits P. falciparum growth in the first generation, 48 h; actives 5.9% (n = 310,000); P. falciparum luciferase growth in erythrocytes, 48 h; Potency, µM (top dose mostly 28.7 µM), for the others: top-dose activity change, negative = inhibition, usual class: inhibitors; further: potency means the concentration at half of the fitted maximal effect; on the % scale 0 is the no-effect control and ±100 the full control effect
#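 Read-out is firefly luciferase luminescence from an integrated reporter in P. falciparum, so falling signal marks reduced parasite growth. Infected erythrocytes were at 2% hematocrit and 0.1% parasitemia (final) in Albumax-supplemented RPMI 1640.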
# NS1 inh – influenza NS1 inhibition; actives 0.4% (n = 270,000); Potency, µM (titrated, usually from 46.1 µM), for the others: at the top dose activity, positive = more growth; calls by dose curve; further: potency means the concentration at half of the fitted maximal effect; actives are rising curves; nearly all actives have a fitted effect of over 50% in size
#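 Compounds were scored for reversing the slow growth caused by influenza A NS1 in S. cerevisiae, measured by optical density at 600 nm. Assay medium contained 2% galactose at pH 6.0; NS1-free yeast of the same strain were the positive control.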
# * marks the source's active call; other numbers are inactive results; i = inactive; ? = inconclusive; / = no result given; + = active, no number; [ ] = dose if it differs, or a comment. The list is not random: actives were taken first. Their share in the collection is about 21%. Unless noted, the call rests on the fitted dose curve; in most records, active means well fitted curve in the direction sought with a large enough effect; inconclusive means small, poorly fitted or top-dose-only effect, or another doubt; inactive means no such curve, though single readings can be large; an effect the other way counts as inactive or inconclusive.
SMILES,Giardia FBPA inh,Pf growth 96h,Shiga toxin inh,Cycloheximide cs,Pf growth 48h,NS1 inh
C/[N+]([O-])=C\CC(=O)c1ccc(-c2ccccc2)cc1,-2.4%,3.6%,20.0,24.5*,?,/
CC(=O)Nc1ccc(NC(=O)Nc2cccc(Cl)c2)cc1,-4.9%,60.5%,49.6*,27.3*,0.0%,5.7%
COc1ccc(C(=O)CC(=O)c2c(O)cc(OC)cc2OC)cc1,-0.2%[12.9 µM],/,/,/,/,/
O=C(Nc1ccccc1-c1ccccc1)c1cccc(C(F)(F)F)c1,1.6%,?,-8.2,-7.2,2.4%,-3.7%
COc1ccccc1/C=C1\SC(=S)N(CCC(=O)NCCCn2ccnc2)C1=O,/,?,-0.9,-2.9,?,2.4%
c1ccc2c(CNc3ccc(CNc4ncn[nH]4)cc3)cccc2c1,-0.1%,?,+,23.4*,14.1%,11.4%
Cc1c(NC(=O)c2cc(C3CC3)on2)c(=O)n(-c2ccccc2)n1C,-1.6%,-7.4%,1.6,-4.0,/,7.3%
COc1ccc(Cl)cc1-c1nc(N)nc(N(C)C)n1,1.8%,-0.5%,-7.3,-2.9,-4.5%,-3.9%
O=C(Nc1ccncc1)c1ccc(Cl)c(S(=O)(=O)N2CCCC2)c1,/,?,/,/,11.7µM*,/
Cc1cc(C)c(S(=O)(=O)N2CCCOC2CNC(=O)C(=O)NCCc2c[nH]c3ccccc23)c(C)c1 (stereo not given),-5.5%,?,9.5,-1.9,?,7.1%
Cc1nc2ccccc2nc1OCc1ccccc1,1.4%,28.7%,24.7,18.3*,15.7%,-20.1%
CC(=O)c1cc(C#N)c(SCC(=O)O)nc1C,-0.1%,0.7%,-6.6,-5.4,/,-4.8%
Cc1ccccc1-n1ncc(C(C)NC(=O)c2ccccc2)c1C (stereo not given),3.7%,12.1%,44.2,35.5*,14.6%,1.6%
O=C(NC(Cc1cc(=O)[nH]c2ccccc12)C(=O)O)c1ccc(Cl)cc1 (stereo not given),4.9%,10.2%,/,/,3.5%,/
CC(Oc1ccc(C#N)cc1)C(=O)Nc1ccc(-n2cnnn2)cc1 (stereo not given),/,3.29µM*,/,/,4.65µM*,/
CCSCc1nnc(SCC(=O)Nc2ccc(F)cc2)n1CC,-5.4%,11.7µM*,6.3,13.2,10.0%,-2.5%
C=C1CCC[C@]2(C)C[C@H]3OC(=O)C(CNCC(OC)OC)[C@H]3CC12 (stereo not given in full),-9.3%,-1.9%,-7.0,-5.1,-0.1%,-3.3%
CC(NC(=O)c1cc(S(=O)(=O)N2CCCC2)ccc1Cl)c1ccccn1 (stereo not given),/,-26.1%,/,/,5.6%,/
Cn1c(N)c(C(=O)CSc2nnc(-c3ccccc3F)n2N)c(=O)n(C)c1=O,0.0%,10.4µM*,-8.2,0.2,?,1.5%
O=C(Nc1ccccc1)C1CC(=O)N(Cc2ccccc2)C1 (stereo not given),17.8%,49.3%,11.9,-3.3,11.0%,0.4%
Cc1ccc2cc(/C=N/NC(=O)c3ccc(F)cc3)c(Cl)nc2c1,13.0%,23.8%,-7.2,-2.4,10.2%,/
CC1(C)C[C@@H]2C(=O)CCC3O[C@@]3(C)CCC21 (stereo not given in full),2.6%,/,/,/,/,/
COc1ccc(-c2nc3ccccc3c(=O)o2)cc1,-20.1%,-15.5%,48.4,13.0*,31.7%,-5.2%
CCCCNc1c(-c2cccc(-c3cc(C(C)=O)cs3)c2)nc2cc(C)ccn12,/,0.8%,/,/,?,/
COc1ccccc1NC(=O)CSc1nnc(-c2ccoc2C)n1CC1CCCO1 (stereo not given),5.1%,49.9%,-7.8,-1.4,8.1%,-12.3%
NC(Cc1c[nH]c2ccccc12)C(=O)NCC(=O)O (stereo not given),-9.7%,/,/,/,/,/
O=C(O)[C@H](O)[C@@H](O)[C@H](O)[C@H](O)CO,/,-4.5%,/,/,-7.5%,/
Cc1ccc(C)c(NS(=O)(=O)c2cc3c4c(c2)CC(=O)N4CCC3)c1,/,3.3%,-3.0,-3.9,10.4µM*,19.8%
CCOC(=O)[C@H]1[C@H]2COc3cc(OC)ccc3[C@@H]2N2C(=O)c3cc(C)ccc3NC(=O)[C@@]12C,/,2.33µM*,/,/,4.65µM*,/
COc1ccc(/C=C/C(=O)NC(=S)N2CCN(c3ccccc3OC)CC2)cc1,-13.7%,-24.0%,21.5,20.3*,-11.1%,11.2%

# Screens: PubChem, National Center for Advancing Translational Sciences (NCATS)
